# Assay results from the supplement of paper PMC12282887.
# ± gives the standard deviation of the averaged measurements.
# System: E. coli BW25113 marRABp lux reporter
# Assay: promoter activity interaction Z-score (Lux/OD deviation from empty-vector control); higher = stronger promoter induction by the compound
# Procedure: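 E. coli BW25113 (wild type or ΔmarA/ΔsoxS/Δrob) carrying pTU175 luxCDABE promoter reporters was grown in LB in 384-well plates at 37°C with each of 94 compounds at 4 two-fold concentrations, in biological duplicates. Luminescence and OD600 were read every 30 min for 12 h and integrated as AUC over 8 h (0-8 h WT, 1-9 h mutants). Lux AUC was divided by OD AUC; the interaction score is the residual of a Huber robust fit of each promoter against the empty-vector control, then Z-transformed per promoter.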
# [1] = 2.6 µg/ml, genetic background: wild type
# [2] = 2.6 µg/ml, genetic background: ΔmarA
# [3] = 2.6 µg/ml, genetic background: Δrob
# [4] = 2.6 µg/ml, genetic background: ΔsoxS
structure (smiles),measurement,setting,value
C[n+]1ccc(-c2cc[n+](C)cc2)cc1 [Paraquat],promoter activity interaction Z-score,"0.64 µg/ml, genetic background: wild type",0.0393 ± 0.059
same,promoter activity interaction Z-score,"0.64 µg/ml, genetic background: ΔmarA",0.259 ± 0.056
same,promoter activity interaction Z-score,"0.64 µg/ml, genetic background: Δrob",0.471 ± 0.061
same,promoter activity interaction Z-score,"0.64 µg/ml, genetic background: ΔsoxS",0.397 ± 0.44
same,promoter activity interaction Z-score,"1.3 µg/ml, genetic background: wild type",0.123 ± 0.012
same,promoter activity interaction Z-score,"1.3 µg/ml, genetic background: ΔmarA",0.332 ± 0.16
same,promoter activity interaction Z-score,"1.3 µg/ml, genetic background: Δrob",0.857 ± 0.029
same,promoter activity interaction Z-score,"1.3 µg/ml, genetic background: ΔsoxS",0.407 ± 0.47
same,promoter activity interaction Z-score,[1],0.508 ± 0.11
same,promoter activity interaction Z-score,[2],0.467 ± 0.19
same,promoter activity interaction Z-score,[3],1.16 ± 0.33
same,promoter activity interaction Z-score,[4],0.215 ± 0.34
same,promoter activity interaction Z-score,"5.1 µg/ml, genetic background: wild type",1.52 ± 0.99
same,promoter activity interaction Z-score,"5.1 µg/ml, genetic background: ΔmarA",1.25 ± 0.44
same,promoter activity interaction Z-score,"5.1 µg/ml, genetic background: Δrob",2.54 ± 0.066
same,promoter activity interaction Z-score,"5.1 µg/ml, genetic background: ΔsoxS",0.698 ± 0.45
CC(=O)N[C@H]1[C@@H](O[C@@H]2O[C@H](CC(O)[C@H]3O[C@@H](n4ccc(=O)[nH]c4=O)[C@H](O)[C@@H]3O)[C@H](O)[C@H](O)[C@H]2NC(=O)/C=C/CC(C)C)O[C@H](CO)[C@@H](N)[C@@H]1O (stereo partly drawn) [Tunicamycin],promoter activity interaction Z-score,[1],-0.437 ± 0.048
same,promoter activity interaction Z-score,[2],-0.39 ± 0.54
same,promoter activity interaction Z-score,[3],-0.2 ± 0.15
same,promoter activity interaction Z-score,[4],-0.379 ± 0.38
same,promoter activity interaction Z-score,"5.3 µg/ml, genetic background: wild type",-0.455 ± 0.15
same,promoter activity interaction Z-score,"5.3 µg/ml, genetic background: ΔmarA",-0.634 ± 0.41
same,promoter activity interaction Z-score,"5.3 µg/ml, genetic background: Δrob",-0.284 ± 0.008
same,promoter activity interaction Z-score,"5.3 µg/ml, genetic background: ΔsoxS",-0.282 ± 0.18
same,promoter activity interaction Z-score,"10.6 µg/ml, genetic background: wild type",-0.326 ± 0.14
same,promoter activity interaction Z-score,"10.6 µg/ml, genetic background: ΔmarA",-0.464 ± 0.54
same,promoter activity interaction Z-score,"10.6 µg/ml, genetic background: Δrob",-0.127 ± 0.2
same,promoter activity interaction Z-score,"10.6 µg/ml, genetic background: ΔsoxS",-0.485 ± 0.34
same,promoter activity interaction Z-score,"21.1 µg/ml, genetic background: wild type",-0.471 ± 0.16
same,promoter activity interaction Z-score,"21.1 µg/ml, genetic background: ΔmarA",-0.634 ± 0.25
same,promoter activity interaction Z-score,"21.1 µg/ml, genetic background: Δrob",-0.663 ± 0.56
same,promoter activity interaction Z-score,"21.1 µg/ml, genetic background: ΔsoxS",-0.645 ± 0.46
NCCc1c[nH]c2ccc(O)cc12 [Serotonine],promoter activity interaction Z-score,"13.3 µg/ml, genetic background: wild type",-0.413 ± 0.011
same,promoter activity interaction Z-score,"13.3 µg/ml, genetic background: ΔmarA",-0.686 ± 0.15
same,promoter activity interaction Z-score,"13.3 µg/ml, genetic background: Δrob",-0.419 ± 0.028
same,promoter activity interaction Z-score,"13.3 µg/ml, genetic background: ΔsoxS",-0.41 ± 0.18
same,promoter activity interaction Z-score,"26.6 µg/ml, genetic background: wild type",-0.214 ± 0.13
same,promoter activity interaction Z-score,"26.6 µg/ml, genetic background: ΔmarA",-0.554 ± 0.18
same,promoter activity interaction Z-score,"26.6 µg/ml, genetic background: Δrob",-0.414 ± 0.15
same,promoter activity interaction Z-score,"26.6 µg/ml, genetic background: ΔsoxS",-0.421 ± 0.26
same,promoter activity interaction Z-score,"53.2 µg/ml, genetic background: wild type",-0.616 ± 0.21
same,promoter activity interaction Z-score,"53.2 µg/ml, genetic background: ΔmarA",-0.71 ± 0.041
same,promoter activity interaction Z-score,"53.2 µg/ml, genetic background: Δrob",-0.479 ± 0.089
same,promoter activity interaction Z-score,"53.2 µg/ml, genetic background: ΔsoxS",-0.523 ± 0.25
same,promoter activity interaction Z-score,"106.3 µg/ml, genetic background: wild type",-0.518 ± 0.15
same,promoter activity interaction Z-score,"106.3 µg/ml, genetic background: ΔmarA",-0.531 ± 0.2
same,promoter activity interaction Z-score,"106.3 µg/ml, genetic background: Δrob",-0.324 ± 0.025
same,promoter activity interaction Z-score,"106.3 µg/ml, genetic background: ΔsoxS",-0.498 ± 0.093
